# PubChem BioAssay (Tox21)
# Unmarked numbers belong to inactive results. Records with an inconclusive call do not appear. Where a call stands in place of a potency, no number is given. Active and inactive are the calls of the source. Unless noted, the call rests on the fitted dose curve.
# Key:
# [1] = Nuclear factor erythroid 2-related factor 2/antioxidant responsive element (Nrf2/ARE) small molecule agonists: luciferase reporter gene qHTS assay in human keratinocytes (AID 1919969); further: nearly all actives have a fitted effect of over 35% in size
# [2] = target: Gonadotropin-releasing hormone receptor (Homo sapiens) (UniProt P30968); experiment: Human gonadotropin-releasing hormone receptor (GnRHR) small molecule agonists, calcium flux assay in GnRHR-HEK293 cells (AID 1920063); further: nearly all actives have a fitted effect of over 35% in size
# Gonadotropin-releasing hormone receptor (Homo sapiens), sequence (P30968 whole entry, looked up): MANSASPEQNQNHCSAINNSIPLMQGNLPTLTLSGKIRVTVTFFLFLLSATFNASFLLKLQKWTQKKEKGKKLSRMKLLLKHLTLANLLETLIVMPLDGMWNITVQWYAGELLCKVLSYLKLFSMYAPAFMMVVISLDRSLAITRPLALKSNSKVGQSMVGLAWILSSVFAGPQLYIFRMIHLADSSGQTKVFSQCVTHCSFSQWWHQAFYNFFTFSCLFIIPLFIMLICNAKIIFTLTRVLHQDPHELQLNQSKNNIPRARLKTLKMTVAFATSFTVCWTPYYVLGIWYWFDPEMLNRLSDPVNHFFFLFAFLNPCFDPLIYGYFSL
# Summary of the method: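 Calcium-dye fluorescence, Ex/Em=480/540, recorded every 1 sec over 3 min after compound addition to GnRHR-HEK293 cells. Cells had been seeded 18 hours earlier and dye-loaded for 1 hour at 37 C. Fifteen concentrations, triplicates.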
# [3] = target: KiSS-1 receptor (Homo sapiens) (UniProt Q969F8); experiment: Human kisspeptin (KISS1R) small molecule agonists, calcium flux assay in KISS1R-HEK293 cells (AID 1920064; active means well fitted activation curve with a large enough effect in the repeat runs)
# KiSS-1 receptor (Homo sapiens), sequence (Q969F8 whole entry, looked up): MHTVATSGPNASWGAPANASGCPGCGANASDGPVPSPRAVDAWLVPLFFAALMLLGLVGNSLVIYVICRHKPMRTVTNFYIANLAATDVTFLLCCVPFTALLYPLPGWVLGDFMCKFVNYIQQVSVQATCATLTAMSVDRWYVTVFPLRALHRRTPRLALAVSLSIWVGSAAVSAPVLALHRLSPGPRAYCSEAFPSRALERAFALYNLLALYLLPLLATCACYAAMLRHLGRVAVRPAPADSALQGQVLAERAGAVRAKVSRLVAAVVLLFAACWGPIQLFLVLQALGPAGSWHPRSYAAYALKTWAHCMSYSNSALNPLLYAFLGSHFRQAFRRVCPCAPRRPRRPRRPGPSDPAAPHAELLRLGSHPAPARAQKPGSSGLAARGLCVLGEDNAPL
# Summary of the method: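 Calcium flux read-out: kinetic fluorescence at Ex/Em=480/540, 1 s intervals over 3 min, after pin-tool compound addition to dye-loaded KISS1R-HEK293 cells. Fifteen concentrations, triplicates.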
# [4] = G protein-coupled receptor (GPCR) small molecule agonists, calcium flux assay: HEK293 wild type cell line counter screen (AID 1920065)
# Summary of the method: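 Agonist mode; 18 h seeding at 37 C, 1 h dye load at 37 C; compounds pinned from DMSO, ATP as positive control; kinetic fluorescence 480/540 nm, 3 min, 1 s reads; 15 concentrations, triplicate.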
# [5] = p53 small molecule agonists, cell-based qHTS assay with human liver microsomes: qHTS cell viability counter screen (AID 1963579); further: nearly all actives have a fitted effect of over 45% in size; further: potency means the concentration at half of the fitted maximal effect
# Summary of the method: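 Viability of p53RE-bla cells is measured as CellTiter-Glo luminescence following a 16 h, 37 C incubation with compound, liver microsomes from human donors and NADPH.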
# [6] = p53 small molecule agonists, cell-based qHTS assay with rat liver microsomes: qHTS cell viability counter screen (AID 1963580); further: nearly all actives have a fitted effect of over 45% in size
# Summary of the method: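 After the beta-lactamase ratio was read, CellTiter-Glo was added to the same wells and luminescence measured at 30 min; cells had been treated 16 h at 37 C with compounds, rat liver microsomes and NADPH (0.5 mg/mL final each).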
# [7] = p53 small molecule agonists, cell-based qHTS assay: qHTS cell viability counter screen (AID 1963581); further: nearly all actives have a fitted effect of over 45% in size
# Summary of the method: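 Cytotoxicity read-out: ATP-based luminescence (CellTiter-Glo, 30 min RT) measured in the same wells as the p53 reporter assay, HCT-116 p53RE-bla cells, 16 h compound exposure at 37 C.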
# [8] = target: 5-hydroxytryptamine receptor 2A (Homo sapiens) (UniProt P28223); experiment: 5-hydroxytryptamine receptor 2A (HTR2A) small molecule antagonists, cell-based qHTS assay (AID 1963586); further: nearly all actives have a fitted effect of over 45% in size
# 5-hydroxytryptamine receptor 2A (Homo sapiens), sequence (P28223 whole entry, looked up): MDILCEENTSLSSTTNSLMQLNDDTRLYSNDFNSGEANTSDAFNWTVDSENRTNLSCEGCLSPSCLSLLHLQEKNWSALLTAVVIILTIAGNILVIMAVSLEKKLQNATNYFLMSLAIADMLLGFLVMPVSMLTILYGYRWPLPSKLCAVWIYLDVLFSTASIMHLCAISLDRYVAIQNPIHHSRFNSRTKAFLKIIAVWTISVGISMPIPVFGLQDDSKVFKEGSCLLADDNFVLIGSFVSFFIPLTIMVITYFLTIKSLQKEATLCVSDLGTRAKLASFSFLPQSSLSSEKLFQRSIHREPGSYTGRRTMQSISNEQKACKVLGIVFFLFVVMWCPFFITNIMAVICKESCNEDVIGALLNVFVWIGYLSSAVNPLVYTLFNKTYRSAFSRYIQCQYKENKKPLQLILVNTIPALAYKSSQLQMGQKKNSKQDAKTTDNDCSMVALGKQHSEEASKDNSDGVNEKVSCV
# Summary of the method: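 CHO cells stably expressing human HTR2A were plated for 18 h at 37 C, then loaded with calcium dye for 1 h. Compounds were preincubated 5 min at room temperature before DOI (4 nM solution) was added. Kinetic fluorescence was read for 3 min.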
# [9] = target: 5-hydroxytryptamine receptor 2A (Homo sapiens) (UniProt P28223); experiment: 5-hydroxytryptamine receptor 2A (HTR2A) small molecule agonists, cell-based qHTS assay (AID 1963587); further: nearly all actives have a fitted effect of over 30% in size
# Summary of the method: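 CHO cells stably expressing human HTR2A, plated 18 h, loaded with calcium dye 1 h at 37 C. Agonist mode: compounds added and intracellular calcium fluorescence recorded kinetically for 2 min at 1 sec intervals.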
# [10] = target: Muscarinic acetylcholine receptor M1 (Homo sapiens) (UniProt P11229); experiment: Cholinergic receptor muscarinic 1 (CHRM1) small molecule agonists, cell-based qHTS assay (AID 1963589); further: nearly all actives have a fitted effect of over 35% in size
# Muscarinic acetylcholine receptor M1 (Homo sapiens), sequence (P11229 whole entry, looked up): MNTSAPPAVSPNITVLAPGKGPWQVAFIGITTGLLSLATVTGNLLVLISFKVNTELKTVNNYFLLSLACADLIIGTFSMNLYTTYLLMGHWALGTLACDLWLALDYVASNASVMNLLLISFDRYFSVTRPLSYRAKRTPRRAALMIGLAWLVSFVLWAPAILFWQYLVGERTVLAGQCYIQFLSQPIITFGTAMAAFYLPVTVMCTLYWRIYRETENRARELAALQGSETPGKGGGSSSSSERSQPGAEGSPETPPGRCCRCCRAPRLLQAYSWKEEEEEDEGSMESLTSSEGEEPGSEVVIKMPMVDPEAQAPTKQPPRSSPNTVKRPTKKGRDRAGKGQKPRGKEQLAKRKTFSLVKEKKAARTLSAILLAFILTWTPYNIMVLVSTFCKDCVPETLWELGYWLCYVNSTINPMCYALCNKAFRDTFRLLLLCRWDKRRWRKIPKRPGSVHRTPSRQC
# Summary of the method: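 Calcium flux read-out: kinetic fluorescence at 1 sec intervals after pin-tool compound addition to dye-loaded CHRM1-CHO cells (human M1). Agonist mode; 15 concentrations tested in triplicate independent runs.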
# [11] = cAMP Responsive Elements (CRE) small molecule agonists, cell-based qHTS assay (AID 1963590)
# Summary of the method: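 Beta-lactamase reporter readout: LiveBLAzer B/G FRET substrate, 2 h at room temperature, added after 3 h compound treatment of CRE-bla HEK 293T cells at 37 C/5% CO2.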
# [12] = cAMP Responsive Elements (CRE) small molecule antagonists, cell-based qHTS assay (AID 1963591; active means well fitted inhibition curve with a large enough effect in the signal ratio in the repeat runs, not every such curve was filed as active; the % refers to the signal ratio)
# Summary of the method: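 HEK293T CRE-bla; 18 h preincubation; compound pin-transfer; NKH477 0.25 uM final, 3 h, 37 C; LiveBLAzer FRET substrate 2 h RT.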
# [13] = target: Beta-2 adrenergic receptor (Homo sapiens) (UniProt P07550); experiment: Adrenergic beta2 receptor (ADRB2) small molecule antagonists, cell-based qHTS assay (AID 1963592); further: series mostly up to about 92 µM; nearly all actives have a fitted effect of over 50% in size
# Beta-2 adrenergic receptor (Homo sapiens), sequence (P07550 whole entry, looked up): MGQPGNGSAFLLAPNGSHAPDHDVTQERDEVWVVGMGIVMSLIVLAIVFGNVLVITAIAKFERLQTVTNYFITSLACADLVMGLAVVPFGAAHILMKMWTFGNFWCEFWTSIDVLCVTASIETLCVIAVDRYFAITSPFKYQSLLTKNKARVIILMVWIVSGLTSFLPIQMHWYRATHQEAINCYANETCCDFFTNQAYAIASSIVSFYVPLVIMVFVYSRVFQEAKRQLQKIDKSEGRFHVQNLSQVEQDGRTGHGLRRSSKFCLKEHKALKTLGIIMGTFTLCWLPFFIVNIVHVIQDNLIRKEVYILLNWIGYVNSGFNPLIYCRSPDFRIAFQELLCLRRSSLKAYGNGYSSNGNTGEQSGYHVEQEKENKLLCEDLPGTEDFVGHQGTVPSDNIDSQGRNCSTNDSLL
# Summary of the method: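 Assay format: CHO-ADRB2 cells, 18-20hr seeding at 37C/5% CO2, then compound plus 1nM isoproterenol agonist mix for 0.5hr RT. Homogeneous time-resolved fluorescence cAMP detection after 1hr, expressed as 665/615 nm ratio.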
# [14] = target: Beta-2 adrenergic receptor (Homo sapiens) (UniProt P07550); experiment: Adrenergic beta2 receptor (ADRB2) small molecule agonists, cell-based qHTS assay (AID 1963593);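 further: CHO cells stably overexpressing human ADRB2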
# Summary of the method: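 CHO cells stably over-expressing ADRB2 were plated overnight at 37C, then dosed with compounds plus a stimulation mix containing 100uM IBMX and 25uM Ro-20-1724 for 0.5hr at room temperature. cAMP was measured by HTRF competition, 1hr.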
# [15] = target: D(2) dopamine receptor (Homo sapiens) (UniProt P14416); experiment: Dopamine D2 receptor (DRD2) small molecule agonists, cell-based qHTS assay (AID 1963594); further: nearly all actives have a fitted effect of over 35% in size
# D(2) dopamine receptor (Homo sapiens), sequence (P14416 whole entry, looked up): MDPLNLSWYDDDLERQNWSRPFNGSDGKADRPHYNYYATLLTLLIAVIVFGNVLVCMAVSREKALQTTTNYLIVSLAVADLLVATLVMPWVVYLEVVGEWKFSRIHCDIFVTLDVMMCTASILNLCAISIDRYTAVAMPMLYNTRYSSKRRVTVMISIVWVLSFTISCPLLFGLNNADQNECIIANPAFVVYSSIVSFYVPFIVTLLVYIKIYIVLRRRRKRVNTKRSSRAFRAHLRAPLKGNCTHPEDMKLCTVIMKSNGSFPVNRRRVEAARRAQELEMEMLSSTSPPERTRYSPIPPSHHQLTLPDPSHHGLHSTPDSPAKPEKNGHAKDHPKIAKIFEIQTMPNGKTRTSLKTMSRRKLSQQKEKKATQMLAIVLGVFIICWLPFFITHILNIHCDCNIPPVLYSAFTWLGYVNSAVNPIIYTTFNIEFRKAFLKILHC
# Summary of the method: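 HEK293 cells stably expressing human DRD2, pre-treated with PDE inhibitor Ro20-1724 (0.1 mM final) and compound 10 min at room temperature, then stimulated with NKH477 (200nM […]) for 30 min. cAMP read by HTRF (665/620 nm).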
# [16] = target: D(2) dopamine receptor (Homo sapiens) (UniProt P14416); experiment: Dopamine D2 receptor (DRD2) small molecule antagonists, cell-based qHTS assay (AID 1963595; active means well fitted inhibition curve with a large enough effect in the signal ratio in the repeat runs, with a control signal flat; the % refers to the signal ratio)
# Summary of the method: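 DRD2-HEK293; 0.1 mM Ro20-1724; cpd 10 min RT; NKH477 200 nM + quinpirole 12 nM, 30 min RT; HTRF cAMP (cAMP-d2/anti-cAMP cryptate), 665/620 nm ratio after 1 h.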
# [17] = target: Muscarinic acetylcholine receptor M1 (Homo sapiens) (UniProt P11229); experiment: Cholinergic receptor muscarinic 1 (CHRM1) small molecule antagonists, cell-based qHTS assay (AID 1963588); further: nearly all actives have a fitted effect of over 40% in size
# Summary of the method: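 Compounds were tested at 15 concentrations in three independent runs. Dye-loaded CHRM1-CHO cells were exposed 5 min at room temperature before stimulation by acetylcholine added at 50nM. Intracellular calcium was read kinetically on FDSS for 3 min.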
smiles,measurement,setting,value
CNc1ccc([N+](=O)[O-])cc1,Potency,[1],inactive
same,Potency,[2],inactive
same,Potency,[3],inactive
same,Potency,[4],inactive
same,Potency,[5],inactive
same,Potency,[6],inactive
same,Potency,[7],inactive
same,Potency,[8],inactive
same,Potency,[9],inactive
same,Potency,[10],inactive
same,Potency,[11],inactive
same,Potency,[12],inactive
same,Potency,[13],inactive
same,Potency,[14],inactive
same,Potency,[15],inactive
same,Potency,[16],inactive
CN(C)c1ccncc1,Potency,[1],inactive
same,Potency,[2],inactive
same,Potency,[3],inactive
same,Potency,[4],inactive
same,Potency,[5],inactive
same,Potency,[6],inactive
same,Potency,[7],inactive
same,Potency,[8],inactive
same,Potency,[17],inactive
same,Potency,[10],inactive
same,Potency,[11],inactive
same,Potency,[12],inactive
same,Potency,[13],inactive
same,Potency,[15],inactive
CN(C)CCCO[C@@H]1[C@H]2OC(C)(C)O[C@H]2O[C@@H]1C(O)CO (stereo partly specified),Potency,[1],inactive
same,Potency,[2],inactive
same,Potency,[3],inactive
same,Potency,[4],inactive
same,Potency,[5],inactive
same,Potency,[6],inactive
same,Potency,[7],inactive
same,Potency,[8],inactive
same,Potency,[9],inactive
same,Potency,[17],inactive
same,Potency,[10],inactive
same,Potency,[11],inactive
same,Potency,[13],inactive
same,Potency,[15],inactive
same,Potency,[16],inactive
Cc1ccc(S(=O)(=O)NC(=O)NC2CCCCC2)cc1,Potency,[1],inactive
same,Potency,[2],inactive
same,Potency,[3],inactive
same,Potency,[4],inactive
same,Potency,[5],inactive
same,Potency,[6],inactive
same,Potency,[7],inactive
same,Potency,[9],inactive
same,Potency,[10],inactive
same,Potency,[11],inactive
same,Potency,[12],inactive
same,Potency,[13],inactive
same,Potency,[15],inactive
same,Potency,[16],inactive
O=CNc1ccccc1,Potency,[1],inactive
same,Potency,[2],inactive
same,Potency,[3],inactive
same,Potency,[4],inactive
same,Potency,[5],inactive
same,Potency,[6],inactive
same,Potency,[7],inactive
same,Potency,[8],inactive
same,Potency,[9],inactive
same,Potency,[10],inactive
same,Potency,[11],inactive
same,Potency,[12],inactive
same,Potency,[13],inactive
same,Potency,[15],inactive
same,Potency,[16],inactive
CC(=O)SCC(CC(=O)c1ccc(C)cc1)C(=O)O (stereo unspecified),Potency,[1],inactive
same,Potency,[2],inactive
same,Potency,[3],inactive
same,Potency,[4],inactive
same,Potency,[5],inactive
same,Potency,[6],inactive
same,Potency,[7],inactive
same,Potency,[8],inactive
same,Potency,[9],inactive
same,Potency,[17],inactive
same,Potency,[10],inactive
same,Potency,[12],inactive
same,Potency,[13],inactive
same,Potency,[14],inactive
same,Potency,[15],inactive
same,Potency,[16],inactive
CO/N=C(/C(=O)N[C@@H]1C(=O)N2C(C(=O)O)=C(Cn3nnc(C)n3)CS[C@H]12)c1csc(N)n1,Potency,[1],inactive
same,Potency,[2],inactive
same,Potency,[3],inactive
same,Potency,[4],inactive
same,Potency,[5],inactive
same,Potency,[6],inactive
same,Potency,[7],inactive
same,Potency,[9],inactive
same,Potency,[17],inactive
same,Potency,[10],inactive
same,Potency,[11],inactive
same,Potency,[12],inactive
same,Potency,[13],inactive
same,Potency,[14],inactive
same,Potency,[15],inactive
same,Potency,[16],inactive
C=C(C)C1CC=C(C)C(=O)C1 (stereo unspecified),Potency,[1],inactive
same,Potency,[2],inactive
same,Potency,[3],inactive
same,Potency,[4],inactive
same,Potency,[5],32.2 µM (active)
same,Potency,[6],inactive
same,Potency,[8],inactive
same,Potency,[9],inactive
same,Potency,[17],inactive
same,Potency,[10],inactive
same,Potency,[11],inactive
same,Potency,[12],inactive
same,Potency,[13],inactive
same,Potency,[14],inactive
same,Potency,[15],inactive
same,Potency,[16],inactive
Cc1ccc(N)cc1S(=O)(=O)O,Potency,[1],inactive
same,Potency,[2],inactive
same,Potency,[3],inactive
same,Potency,[4],inactive
same,Potency,[5],inactive
same,Potency,[6],inactive
same,Potency,[7],inactive
same,Potency,[8],inactive
same,Potency,[9],inactive
same,Potency,[10],inactive
same,Potency,[11],inactive
same,Potency,[12],inactive
same,Potency,[13],inactive
same,Potency,[14],inactive
same,Potency,[15],inactive
same,Potency,[16],inactive
O=C(Cl)c1cccc([N+](=O)[O-])c1,Potency,[1],inactive
same,Potency,[2],inactive
same,Potency,[3],inactive
same,Potency,[4],inactive
same,Potency,[5],inactive
same,Potency,[6],inactive
same,Potency,[7],inactive
same,Potency,[8],inactive
same,Potency,[17],inactive
same,Potency,[10],inactive
same,Potency,[11],inactive
same,Potency,[12],inactive
same,Potency,[13],inactive
same,Potency,[15],inactive
same,Potency,[16],inactive
O=C(O)CN(CCOCCOCCN(CC(=O)O)CC(=O)O)CC(=O)O,"activity, positive = activation",[1],-0.157% [at 0.349 µM]
same,activity change,[2],"0.537% [at 0.217 µM, active compounds read high]"
same,activation,[3],-1.47% [at 0.29 µM]
same,activation,[4],-0.598% [at 0.217 µM]
same,"activity change, negative = cytotoxicity",[5],0.622% [at 0.249 µM]
same,"activity change, negative = cytotoxicity",[6],-3.51% [at 0.249 µM]
same,"activity change, negative = cytotoxicity",[7],-15.2% [at 0.249 µM]
same,"activity, negative = inhibition",[17],-20.9% [at 0.232 µM]
same,activation,[10],-0.0666% [at 0.29 µM]
same,"activity change, negative = inhibition",[12],0.383% [at 0.349 µM]
same,"activity change, negative = inhibition",[13],0.881% [at 0.349 µM]
same,activation,[14],0.525% [at 0.349 µM]
same,"activity change, negative = inhibition",[16],-1.35% [at 0.348 µM]
